Results taken from PubChem BioAssay (NCATS).
Inconclusive results are not listed. Active and inactive are the calls of the source. The call rests on the fitted dose curve; in most records, active means well fitted curve in the direction sought with a large enough effect; inconclusive means small, poorly fitted or top-dose-only effect, or another doubt; inactive means no such curve, though single readings can be large; an effect the other way counts as inactive or inconclusive. Numbered stars: 1 amine (or outer) side, 2 acyl side, 3 side chain; on linkers, the order of the positions; unused ones are H or OH. Square brackets hold non-standard residues; d marks the D form. Peptide text beside a SMILES is read from it. X1 = CCCCCCCCCC(=O)[C@H](C(=O)[*:2])[C@@H]1CNC(=O)[C@@H](N[*:1])CS1

Legend:
[1] = A2780 Cisplatin Sensitive Ovarian Cancer Cell Toxicity qHTS against the NCATS CANVASS Library (AID 1347353); further: nearly all actives have a fitted effect of over 60% in size; further: potency means the concentration at half of the fitted maximal effect
How it was run: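 Cisplatin-sensitive A2780 ovarian cells (750/well) received compound in 11 concentrations, and were incubated 72 h at 37 °C. ATP content was measured by ATPLite luminescence; bortezomib served as control.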

[2] = UWB1.289-WTBRCA1 Cancer Cell Toxicity qHTS against the NCATS CANVASS Library (AID 1347354); further: potency means the concentration at half of the fitted maximal effect
How it was run: (§1)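 Toxicity was measured as CellTiter-Glo luminescence after 72 h exposure to an 11-point compound series. Compound was added to 1000 cells/well 4 h after seeding.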

[3] = HEK-293 Cancer Cell Toxicity qHTS against the NCATS CANVASS Library (AID 1347355); further: nearly all actives have a fitted effect of over 65% in size; further: potency means the concentration at half of the fitted maximal effect; on outcome: series mostly up to about 46 µM
How it was run: as §1

[4] = tested on: NAD(P)H diaphorase (Clostridium kluyveri); assay: Diaphorse counterscreen qHTS: Assay Interference Panel against the NCATS CANVASS Library (AID 1347362); further: potency means the concentration at half of the fitted maximal effect
How it was run: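 Clostridium kluyveri diaphorase in PBS with 0.01% Tween-20 was preincubated 15 min at room temperature in the dark with compounds (11-point series). Resorufin fluorescence (ex 525/20, em 598/25) was read 5 min after adding resazurin/NADH.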

[5] = SDT Cancer Cell Toxicity qHTS against the NCATS CANVASS Library (AID 1347365); further: nearly all actives have a fitted effect of over 60% in size; further: potency means the concentration at half of the fitted maximal effect
How it was run: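 Cytotoxicity taken from CellTiterGlo ATP luminescence after 72 hr at 37C, 5% CO2. Canine glioma line SDT, 500 cells/well, treated at 11 concentrations; bortezomib dose series as control.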

[6] = G06 Cancer Cell Toxicity qHTS against the NCATS CANVASS Library (AID 1347368); further: nearly all actives have a fitted effect of over 60% in size; further: potency means the concentration at half of the fitted maximal effect
How it was run: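 Viability measured by CellTiterGlo ATP luminescence after 72 hr at 37C, 5% CO2. Canine G06 glioma cells plated at 500/well. Compounds tested as 11-point qHTS titrations.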

[7] = DH5-alpha competent E. coli microbial cell viability qHTS against the NCATS CANVASS Library (AID 1347377); details: outcome: dose series up to 46.1 µM unless noted
How it was run: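 Bacterial viability as ATP-dependent luminescence (BacTiter-Glo), read after overnight 37 °C exposure of DH5-alpha competent E. coli to compounds in 11-point titration.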

[8] = qHTS for H2AX Agonists against the NCATS CANVASS Library (AID 1347378);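 further: phospho-H2AX S139 level in CHO-K1 lysates by TR-FRET emission ratio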; further: potency means the concentration at half of the fitted maximal effect
How it was run: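 CHO-K1, 1000 cells/well, o/n 37C; cpd several conc, 3 hr 37C, 0.76% DMSO; lyse 30 min RT; cryptate anti-pH2AX(S139) + d2 anti-H2AX, 24 hr RT; HTRF 665/620.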

[9] = Cytotoxicity qHTS for assessment of Hepg2 cells membrane integrity screened against the NCATS CANVASS Library (AID 1347387)
How it was run: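 Membrane damage quantified as fluorescent LDH-release signal (ex 560, em 590 nm) in HepG2 cells treated 5 hr at 37C. qHTS format, 11 concentrations spanning 0.59 nM - 46 uM final, cells plated at 2000 per well the night before.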

[10] = qHTS assay for small molecule disruptors of mitochondrial membrane potential screened against the NCATS CANVASS Library (AID 1347389); further: nearly all actives have a fitted effect of over 60% in size; further: potency means the concentration at half of the fitted maximal effect
How it was run: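 Mitochondrial membrane potential in HepG2: 1 h compound treatment (11-point concentration series), 30 min m-MPI dye at 37C, then dual fluorescence of J-aggregates (ex 540/em 590) and monomers (ex 490/em 535); lower red/green ratio indicates depolarization.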

[11] = Secretion counterscreen for inhibitors of the SERCaMP assay screened against the NCATS CANVASS Library (AID 1347390);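 further: light from luciferase secreted into medium read as a measure of general secretion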; further: potency means the concentration at half of the fitted maximal effect
How it was run: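 SH-SY5Y-GLuc STOP cells; 4 h attach; cpds 0.001 - 77 uM (qHTS, 11 pts), 20 h 37C/5% CO2; coelenterazine in glow buffer; luminescence, 5 s exposure.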

[12] = qHTS for inhibitors of ER calcium dysfunction: SERCaMP assay screened against the NCATS CANVASS Library (AID 1347393); further: nearly all actives have a fitted effect of over 40% in size; further: potency means the concentration at half of the fitted maximal effect
How it was run: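 qHTS in SH-SY5Y reporter cells: 16 h compound pretreatment, 4 h thapsigargin, then secreted Gaussia luciferase measured by luminescence.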

[13] = Viability qHTS for inhibitors of the SERCaMP assay screened against the NCATS CANVASS Library (AID 1347400); further: nearly all actives have a fitted effect of over 70% in size; further: potency means the concentration at half of the fitted maximal effect
How it was run: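 CellTiter-Glo luminescence measured cytotoxicity after 48 h at 37C of compound treatment (11-point series). Cells were SH-SY5Y-GLuc SERCaMP MJH297 derivatives, seeded at 1000 per well 4 h beforehand.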

[14] = HPAF-II 12hr Apoptosis Induction qHTS against the NCATS CANVASS Library (AID 1347358)
How it was run: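 Caspase-3/7 activation by DEVD-substrate luminescence (Caspase-Glo 3/7, 15 min, room temperature) after a 12-hour compound exposure in 11 concentrations, of HPAF-II pancreatic cells seeded at 500/well in DMEM with 10% FBS.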

[15] = target: Nuclear receptor subfamily 1 group I member 3 (Homo sapiens) (UniProt Q14994); assay: qHTS for Constitutive Androstane Receptor (CAR) Antagonist screened against the NCATS CANVASS Library (AID 1347372); further: potency means the concentration at half of the fitted maximal effect
Nuclear receptor subfamily 1 group I member 3 (Homo sapiens), sequence (Q14994 whole entry, looked up): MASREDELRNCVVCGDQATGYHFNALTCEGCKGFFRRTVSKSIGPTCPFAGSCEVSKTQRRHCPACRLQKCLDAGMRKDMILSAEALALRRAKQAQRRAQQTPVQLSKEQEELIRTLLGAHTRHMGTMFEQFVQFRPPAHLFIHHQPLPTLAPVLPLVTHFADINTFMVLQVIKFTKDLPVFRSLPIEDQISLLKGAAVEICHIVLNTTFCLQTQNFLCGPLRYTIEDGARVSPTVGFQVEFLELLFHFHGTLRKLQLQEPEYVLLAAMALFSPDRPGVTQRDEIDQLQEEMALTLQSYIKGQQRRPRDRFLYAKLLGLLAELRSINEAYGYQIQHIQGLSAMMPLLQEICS
How it was run: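 Cells were seeded and left 4hr to attach, then received compound at 11 concentrations and 50 nM CITCO. Following 24hr incubation, fluorescence viability and luciferase luminescence were read sequentially.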

[16] = qHTS for Hypoxia signaling pathway (HIF-1) antagonists against the NCATS CANVASS Library (AID 1347374); further: nearly all actives have a fitted effect of over 60% in size; further: potency means the concentration at half of the fitted maximal effect
How it was run: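 Antagonism scored as loss of CoCl2-driven (60 uM stock added) HRE beta-lactamase signal, read by CCF4 FRET at 460/530 nm. Compounds were tested in an 11-point series on ME-180 reporter cells for 17 hrs at 37C, with parallel CellTiter-Glo cytotoxicity.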

[17] = qHTS for Hypoxia signaling pathway (HIF-1) agonists against the NCATS CANVASS Library (AID 1347375); further: potency means the concentration at half of the fitted maximal effect
How it was run: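 Beta-lactamase reporter under HRE control in ME-180 cells; compounds (11-point qHTS series) added after 5 hrs plating, then 17 hrs at 37C. FRET substrate read after 2 hr; same-well CellTiter-Glo luminescence gave viability and normalization.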

[18] = qHTS for Activators of p53 Stress Response Pathway screened against the NCATS CANVASS Library (AID 1347388)
How it was run: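 p53RE-bla HCT-116 cells (4000/well) were plated 5 h at 37C, exposed to compounds for 16 h at 37C over an 11-point concentration series, then loaded with CCF4 for 2 h at room temperature; 460/530 nm emission ratio read.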

[19] = U-118MG Cancer Cell Toxicity qHTS against the NCATS CANVASS Library (AID 1347351); further: potency means the concentration at half of the fitted maximal effect
How it was run: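 Bortezomib titration and single-dose wells served as plate controls. Test compounds, 11 points, acted on 1000 cells/well for 72 h at 37 degrees C; CellTiter-Glo luminescence quantified remaining viable cells.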

[20] = KB-8-5-11 Cancer Cell Toxicity qHTS against the NCATS CANVASS Library (AID 1347364); further: nearly all actives have a fitted effect of over 75% in size; further: potency means the concentration at half of the fitted maximal effect
How it was run: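 Viability read as CellTiter-Glo luminescence after 72 h at 37 °C, 5% CO2. 11-point compound series on 500 KB-8-5-11 cells/well in DMEM/10% FBS. Follow-up plating included 1 uM tariquidar in the medium.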

Measured: Potency

C=C(C)C(=O)O[C@H]1C[C@H](C)[C@@H](OC(C)=O)CC[C@@]2(C)O[C@@H]2[C@H]2OC(=O)C(COC(C)=O)=C12
inactive: [4] | [7] | [8] | [9] | [10]
active: [1] 0.833 µM | [2] 7.47 µM | [3] 3.72 µM | [5] 6.62 µM | [6] 2.64 µM | [11] 17.2 µM | [12] 0.86 µM | [13] 9.57 µM

CO[C@H]1/C=C/CC[C@@H](S[C@@H]2O[C@H](CO)[C@@H](O)[C@H](O)[C@H]2O)CC(=O)O[C@@H](/C(C)=C/[C@H](C)C(=O)CCCC2CC(=O)NC(=O)C2)[C@@H](C)[C@@H]1O
active: [1] 1.05 µM | [3] 1.87 µM | [5] 1.18 µM | [6] 1.48 µM | [15] 14.8 µM | [16] 2.11 µM | [11] 7.67 µM | [13] 12 µM
not listed: [2] | [8] | [19] | [20]
inactive: all other assays above

CC(C)=CCC/C(C)=C/Cc1c(O)c(CC=C(C)C)c(O)c2c(=O)c3cc(O)ccc3oc12
inactive: [14] | [4] | [15] | [7] | [9] | [11] | [13]
active: [19] 21.1 µM | [1] 14.8 µM | [2] 14.9 µM | [5] 20.9 µM | [6] 23.5 µM | [17] 13.3 µM | [10] 1.86 µM

C[C@@H](O)[C@H]1OC(=O)C=C2[C@]3(C)[C@H]4[C@H](OC(=O)[C@@]4(C)[C@@H](O)[C@H]4O[C@H]43)[C@H]3O[C@@]231
active: [1] 0.833 µM | [3] 1.48 µM | [20] 1.48 µM | [5] 1.18 µM | [6] 1.48 µM | [15] 5.24 µM | [16] 1.49 µM | [11] 3.84 µM | [13] 7.6 µM
inactive: [14] | [4] | [17] | [7] | [9] | [10] | [12]

CC(=O)[C@@H]1[C@@H](O)C[C@H]2[C@]3(C)CC[C@H]4C(C)(C)CCC[C@]4(CO)[C@H]3C[C@H]3OC(=O)[C@@H]1[C@@]32C
active: [12] 38.4 µM
not listed: [3]
inactive: all other assays above

CC(=O)O[C@@H]1C=C2C(=O)OC[C@]2(O)[C@@]2(C)CCCC(C)(C)[C@H]12
inactive: [4] | [18] | [12]
active: [19] 18.8 µM | [1] 1.32 µM | [2] 21.1 µM | [3] 8.33 µM | [20] 18.7 µM | [5] 13.2 µM | [6] 10.5 µM | [16] 7.47 µM | [10] 18.6 µM | [11] 15.3 µM | [13] 12 µM

OCc1ccc2ocnc2c1
inactive: all assays above

CCCCCCCCCC(=O)[C@@H]1C(=O)N[C@@H](CC(C)C)C(=O)N[C@H](C)C(=O)N2CCC[C@H]2C(=O)N[C@@H](C(C)C)C(=O)N[C@H]2CS[C@H]1CNC2=O (cyclo(L[dA]PV[X1]))
not listed: [4] | [5] | [6] | [7] | [12]
inactive: all other assays above

COc1cc(/C=C2/C(=O)N(c3ccc(O)cc3C(=O)O)[C@H](c3ccc(O)c(OC)c3)C2C(=O)Nc2ccc(O)cc2C(=O)O)ccc1O (stereo partly drawn)
active: [16] 8.38 µM
inactive: all other assays above

C[C@@H]1O[C@H](c2c(O)cc(O)c3c(=O)cc(-c4ccc(O)cc4)oc23)[C@H](O)[C@H](O)[C@H]1O
inactive: all assays above

CN1CC[C@]2(c3cccc4c3N[C@@H]3N(C)CC[C@]43[C@@]34CCN(C)[C@@H]3Nc3ccccc34)c3ccccc3N[C@H]12
inactive: [14] | [4] | [17] | [8] | [9] | [18] | [10] | [12]
active: [19] 7.49 µM | [1] 14.8 µM | [3] 7.43 µM | [20] 16.6 µM | [5] 2.96 µM | [6] 3.72 µM | [15] 26.3 µM | [16] 14.9 µM | [13] 15.2 µM

C=C(C)[C@@H]1CC[C@]2(C)CC[C@]3(C)[C@H](CC[C@@H]4[C@@]5(C)CC[C@H](O)C(C)(C)[C@@H]5CC[C@]43C)[C@@H]12
inactive: all assays above

C/C=C/C(=O)[C@@H](C)C1=CC(=O)C2=C(O[C@@]34CC[C@H](O)C(C)(C)[C@@H]3CC[C@H](C)[C@@]4(C)C2)C1=O
active: [1] 1.66 µM | [3] 2.96 µM | [4] 8.61 µM | [20] 14.8 µM | [5] 2.96 µM | [6] 3.32 µM | [15] 20.9 µM | [16] 2.11 µM | [8] 15.4 µM | [10] 16.6 µM | [11] 17.2 µM | [13] 13.5 µM
inactive: [7] | [9]

CCCCCCCCCCCCCCCC(=O)OC/C=C(\C)CCCC(C)CC(C)C(C)C (stereo not drawn)
inactive: all assays above

CC1(C)CC[C@]2(C(=O)O)CC[C@]3(C)C(=CC[C@@H]4[C@@]5(C)C[C@@H](O)[C@H](O)C(C)(C)[C@@H]5CC[C@]43C)[C@@H]2C1
inactive: [14] | [5] | [6] | [15] | [7] | [10] | [11] | [13]

COc1ccc(/C=C2\COc3cc(O)ccc3C2=O)cc1
active: [1] 14.8 µM | [10] 20.9 µM
inactive: [2] | [14] | [4] | [6] | [15] | [17] | [7] | [8] | [9] | [11]
